Measurements published in article PMC5540273 (PLoS ONE, 2017).
pKd: −log10 of the molar value.

Assays:
p38-beta = test system: T1, p38-beta
T1 construct: gene MAPK11

AAK1 = conditions: concentration: 1 μM, replicates: in singlicate; n = 1
ABL1-nonphosphorylated = conditions: concentration: 1 μM, replicates: in singlicate; n = 1
ABL1-phosphorylated = conditions: concentration: 1 μM, replicates: in singlicate; n = 1
ABL2 = conditions: concentration: 1 μM, replicates: in singlicate; n = 1
ACVR1B = conditions: concentration: 1 μM, replicates: in singlicate; n = 1
ACVR1 = conditions: concentration: 1 μM, replicates: in singlicate; n = 1
ACVR2A = conditions: concentration: 1 μM, replicates: in singlicate; n = 1
ACVR2B = conditions: concentration: 1 μM, replicates: in singlicate; n = 1
ACVRL1 = conditions: concentration: 1 μM, replicates: in singlicate; n = 1
ADCK3 = test system: T2, ADCK3; conditions: concentration: 1 μM, replicates: in singlicate; n = 1
T2 construct: gene CABC1

ADCK4 = conditions: concentration: 1 μM, replicates: in singlicate; n = 1
AKT1 = conditions: concentration: 1 μM, replicates: in singlicate; n = 1
AKT2 = conditions: concentration: 1 μM, replicates: in singlicate; n = 1
AKT3 = conditions: concentration: 1 μM, replicates: in singlicate; n = 1
ALK = conditions: concentration: 1 μM, replicates: in singlicate; n = 1
YSK4 = test system: T3, YSK4
T3 construct: gene MAP3K19

p38-alpha = test system: T4, p38-alpha
T4 construct: gene MAPK14
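For %Inh in this document: KINOMEscan kinase panel screen.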
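For pKd in this document: kd values determined as follow-up on hits from a single-replicate KINOMEscan panel screen.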

CNC(=O)c1ccc(C)c(-n2c(C)cc(OCc3ccc(F)cc3F)c(Br)c2=O)c1 was tested, and the pKd (p38-beta) was 6.92, the “%Inh” value (AAK1) was 0% and the “%Inh” value (ABL1-nonphosphorylated) was 0%. For the same compound, the “%Inh” value (ABL1-phosphorylated) was 0%, the “%Inh” value (ABL2) was 0% and the “%Inh” value (ACVR1B) was 7%. For the same compound, the “%Inh” value (ACVR1) was 0%, the “%Inh” value (ACVR2A) was 0% and the “%Inh” value (ACVR2B) was 2%. The “%Inh” value (ACVRL1) was 0%, the “%Inh” value (ADCK3) was 0% and the “%Inh” value (ADCK4) was 0%. For the same compound, the “%Inh” value (AKT1) was 0%, the “%Inh” value (AKT2) was 2% and the “%Inh” value (AKT3) was 0%. The “%Inh” value (ALK) was 0%.
In the case of c1ccc(-c2ccnc3[nH]ccc23)cc1 [SB-693578], the pKd (YSK4) was 6.33, the “%Inh” value (AAK1) was 68% and the “%Inh” value (ABL1-nonphosphorylated) was 0%. For the same compound, the “%Inh” value (ABL1-phosphorylated) was 4%, the “%Inh” value (ABL2) was 16% and the “%Inh” value (ACVR1B) was 0%. The “%Inh” value (ACVR1) was 0%, the “%Inh” value (ACVR2A) was 0% and the “%Inh” value (ACVR2B) was 0%. For the same compound, the “%Inh” value (ACVRL1) was 0%, the “%Inh” value (ADCK3) was 6% and the “%Inh” value (ADCK4) was 40%. The “%Inh” value (AKT1) was 0%, the “%Inh” value (AKT2) was 6% and the “%Inh” value (AKT3) was 0%. For the same compound, the “%Inh” value (ALK) was 33%.
COc1ccc(CSc2nnc(-c3ccc4ncsc4c3)o2)cc1C(F)(F)F was tested, and the “%Inh” value (AAK1) was 9%, the “%Inh” value (ABL1-nonphosphorylated) was 13% and the “%Inh” value (ABL1-phosphorylated) was 8%. The “%Inh” value (ABL2) was 2%, the “%Inh” value (ACVR1B) was 9% and the “%Inh” value (ACVR1) was 0%. For the same compound, the “%Inh” value (ACVR2A) was 0%, the “%Inh” value (ACVR2B) was 0% and the “%Inh” value (ACVRL1) was 2%. The “%Inh” value (ADCK3) was 0%, the “%Inh” value (ADCK4) was 0% and the “%Inh” value (AKT1) was 8%. The “%Inh” value (AKT2) was 4%, the “%Inh” value (AKT3) was 0% and the “%Inh” value (ALK) was 0%.
In the case of CC(=O)c1cccc(NC(=O)NC2CCN(c3ccnc(Nc4ccc(F)cc4)n3)C2)c1 (stereo not shown) [GSK1379710], the “%Inh” value (AAK1) was 16%, the “%Inh” value (ABL1-nonphosphorylated) was 0% and the “%Inh” value (ABL1-phosphorylated) was 0%. For the same compound, the “%Inh” value (ABL2) was 0%, the “%Inh” value (ACVR1B) was 0% and the “%Inh” value (ACVR1) was 0%. The “%Inh” value (ACVR2A) was 10%, the “%Inh” value (ACVR2B) was 13% and the “%Inh” value (ACVRL1) was 0%. The “%Inh” value (ADCK3) was 25%, the “%Inh” value (ADCK4) was 41% and the “%Inh” value (AKT1) was 0%. The “%Inh” value (AKT2) was 2%, the “%Inh” value (AKT3) was 0% and the “%Inh” value (ALK) was 25%.
With Cc1cccc2c(-c3ccncn3)c(-c3ccc(F)cc3)nn12 [GW515532] the pKd (p38-alpha) was 5.89, the “%Inh” value (AAK1) was 0% and the “%Inh” value (ABL1-nonphosphorylated) was 0%. For the same compound, the “%Inh” value (ABL1-phosphorylated) was 0%, the “%Inh” value (ABL2) was 2% and the “%Inh” value (ACVR1B) was 2%. The “%Inh” value (ACVR1) was 0%, the “%Inh” value (ACVR2A) was 19% and the “%Inh” value (ACVR2B) was 37%. For the same compound, the “%Inh” value (ACVRL1) was 21%, the “%Inh” value (ADCK3) was 40% and the “%Inh” value (ADCK4) was 40%. The “%Inh” value (AKT1) was 0%, the “%Inh” value (AKT2) was 8% and the “%Inh” value (AKT3) was 0%. For the same compound, the “%Inh” value (ALK) was 23%.
With COc1nccc(-c2c(-c3ccc(F)cc3)ncn2CCCN2CCOCC2)n1 [SB-282852] the pKd (p38-alpha) was 6.80, the “%Inh” value (AAK1) was 0% and the “%Inh” value (ABL1-nonphosphorylated) was 55%. The “%Inh” value (ABL1-phosphorylated) was 41%, the “%Inh” value (ABL2) was 49% and the “%Inh” value (ACVR1B) was 0%. For the same compound, the “%Inh” value (ACVR1) was 0%, the “%Inh” value (ACVR2A) was 0% and the “%Inh” value (ACVR2B) was 0%. The “%Inh” value (ACVRL1) was 0%, the “%Inh” value (ADCK3) was 0% and the “%Inh” value (ADCK4) was 18%. The “%Inh” value (AKT1) was 0%, the “%Inh” value (AKT2) was 3% and the “%Inh” value (AKT3) was 3%. The “%Inh” value (ALK) was 25%.
